Inconclusive results are not listed. Values without a mark were called inactive. Calls of active or inactive are those of the source. Calls follow the shape of the dose curve; as a rule, active = well fitted cell-killing curve with a large enough effect; inconclusive = small, poorly fitted or top-dose-only effect, or effect the other way; inactive = no such curve, though single readings can be large or run the other way. Non-standard residues stand in square brackets, D forms with d. Residues, ends and D or L forms follow the SMILES beside them. *: point of attachment. Nva = CCC[C@H](N)C(=O)O; Cbz = O=C(OCc1ccccc1)*
Potency is read from the fitted curve at half-maximal effect.

One experiment can be described thus: qHTS of pediatric cancer cell lines to identify multiple opportunities for drug repurposing: Confirmatory screen for Rh30 cells (AID 1347126). Also: nearly all actives have a fitted effect of over 55% in size. As to activity change, negative = cytotoxic: % is scaled to controls: 0 for no effect and ±100 for the full control effect. Particulars: Rh30 rhabdomyosarcoma cell viability; series mostly up to 45.9 µM; activity change, negative = cytotoxic: at the top concentration. In outline:
(§1)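 Viability after 48 h compound treatment at 37C, 500-1,000 cells/well, read as ATP luminescence with CellTiter-Glo. Primary screens used 11-point (MIPE, 0.78 nM-46 µM) or 8-point (NPC, 0.59 nM-46 µM) final concentrations; follow-up screens used 11-point dilutions.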
Background: qHTS replaces the single test concentration by a dilution series.
On to `CC(C)(O)Cn1c(NC(=O)c2ccc(-c3cn[nH]c3)s2)nc2cc(CN3CCOCC3)ccc21`, for which the Potency is 657 nM (active).

Consider `Cn1cc(CNCC2CCN(c3ncc(C(=O)NO)cn3)CC2)c2ccccc21`, for which the Potency is 293 nM (active).

Consider `Oc1ccc(-c2ccc(-c3cc(Nc4cccc(CNC5CC5)c4)n[nH]3)cc2)c(O)c1`, for which the Potency is 5220 nM (active).

Take `Nc1ncn([C@@H]2O[C@H](CO)[C@@H](O)[C@@H]2O)c(=O)n1`: the Potency was 18500 nM (active).

On to `C#CCC(Cc1cnc2nc(N)nc(N)c2n1)c1ccc(C(=O)N[C@@H](CCC(=O)O)C(=O)O)cc1` (stereo partly drawn), for which the “activity change, negative = cytotoxic” value was -3.33%.

In the case of `COc1ccc(C(C)=O)c(O)c1`, the “activity change, negative = cytotoxic” value was 0.362%.

Regarding `COc1cc(OC)c(C=CS(=O)(=O)Cc2ccc(OC)c(NCC(=O)O)c2)c(OC)c1`, the “activity change, negative = cytotoxic” value is -19.1%.

`CC(=O)N1CCN(c2ccc(OCc3nn(C)c(C)c3-c3cccc4c(CCCOc5cccc6ccccc56)c(C(=O)O)n(Cc5cccnc5)c34)cc2)CC1`: the “activity change, negative = cytotoxic” value was -25.2%.

For `CNC(=O)c1ccc(Nc2cc(Nc3ccccc3S(=O)(=O)C(C)C)c3cc[nH]c3n2)nc1`, the Potency was 4140 nM (active).

Consider `CC(C=CC(=O)NO)=C[C@@H](C)C(=O)c1ccc(N(C)C)cc1`, for which the “activity change, negative = cytotoxic” value is 4.49%.

In the case of `CC(C)C[C@H](NC(=O)[C@@H](NC(=O)c1cccc(-c2ccccc2)n1)[C@@H](C)O)B(O)O`, the Potency was 3290 nM (active).

Take `O=S(=O)(O)CCSSCCS(=O)(=O)O`: the “activity change, negative = cytotoxic” value is 0%.

For the compound `COc1cc([C@@H]2c3cc4c(cc3[C@H](O)[C@H]3COC(=O)[C@@H]23)OCO4)cc(OC)c1OC`, the “activity change, negative = cytotoxic” value is 11.8%.

`C=CC(=O)N1CCc2ccc(-n3c(=O)ccc4cnc5ccc(-c6cnn(C)c6)cc5c43)cc21`: the Potency was 5220 nM (active).

Regarding `CC(C)C[C@@H](C=O)NC(=O)[C@H](CC(C)C)NC(=O)[C@H](CC(C)C)NC(=O)OCc1ccccc1` (Cbz-Leu-Leu-Leu-aldehyde), the Potency was 3290 nM (active).

On to `CN(C)c1ccc(C(=O)NCCCCCCC(=O)NO)cc1`, for which the Potency is 3290 nM (active).

`CC(C(C)N1CC(=O)NC(=O)C1)N1CC(=O)NC(=O)C1` (stereo not drawn): the “activity change, negative = cytotoxic” value was -14.2%.

`CC1(C)O[C@@H]2C[C@H]3[C@@H]4CCC5=CC(=O)C=C[C@]5(C)[C@@H]4[C@@H](O)C[C@]3(C)[C@]2(C(=O)CO)O1`: the “activity change, negative = cytotoxic” value was -5.7%.

Take `NS(=O)(=O)OC[C@@H]1C[C@@H](n2ccc3c(N[C@H]4CCc5ccccc54)ncnc32)C[C@H]1O`: the “activity change, negative = cytotoxic” value is 0%.

As for `CCc1cc(C(C)=NOCc2ccc(C3CCCCC3)c(C(F)(F)F)c2)ccc1CN1CC(C(=O)O)C1`, the “activity change, negative = cytotoxic” value was 1.58%.

Take `N#Cc1c(NC(=O)c2cccc3ccccc23)sc2c1CCCC2`: the “activity change, negative = cytotoxic” value is -8.94%.

Take `N#CNC(=NCCCCCCOc1ccc(Cl)cc1)Nc1ccncc1`: the Potency was 18.5 nM (active).

Turning to `C=C1C(=CC=C2CCC[C@]3(C)[C@@H]([C@H](C)CCCC(C)(C)O)CC[C@@H]23)C[C@@H](O)C[C@@H]1O`, the “activity change, negative = cytotoxic” value is 0.631%.

For the compound `CC(=O)O[C@@]12CO[C@H]1C[C@H](O)[C@@]1(C)C(=O)[C@H](O)C3=C(C)[C@@H](OC(=O)C(O)[C@@H](NC(=O)OC(C)(C)C)c4ccccc4)C[C@@](O)([C@@H](OC(=O)c4ccccc4)[C@@H]21)C3(C)C` (stereo partly drawn), the “activity change, negative = cytotoxic” value is -51.5%.

Take `Cc1cc(Nc2ncc3c(n2)N(C)C(=O)N(c2cc(NC(=O)c4cccc(C(F)(F)F)c4)ccc2C)C3)n(C)n1`: the “activity change, negative = cytotoxic” value was -57.6%.

A short description of a further experiment: qHTS of pediatric cancer cell lines to identify multiple opportunities for drug repurposing: Confirmatory screen for Saos-2 cells (AID 1347127). Also: nearly all actives have a fitted effect of over 60% in size.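 As to activity change, negative = cytotoxic: plate controls were DMSO for no effect and bortezomib for full effect.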 Particulars: Saos-2 osteosarcoma cell viability; series mostly up to 45.9 µM; activity change, negative = cytotoxic: at the top concentration. In outline:
as §1
Consider `COc1ccc(S(=O)(=O)Nc2cccnc2Nc2ccc(O)cc2)cc1`, for which the Potency is 522 nM (active).

For `COc1ccc(C=Cc2cc(OC)c(OC)c(OC)c2)cc1NC(=O)[C@H](N)CO`, the Potency is 73.7 nM (active).

With `C[C@@H](Oc1ccc2[nH]nc(C=Cc3cnn(CCO)c3)c2c1)c1c(Cl)cncc1Cl`, the Potency is 2610 nM (active).

Consider `Cc1ccc([N+](=O)[O-])cc1S(=O)(=O)N(C)N=Cc1cnc2ccc(Br)cn12`, for which the Potency is 2330 nM (active).

On to `CNC(=O)Nc1ccc(-c2nc(N3CC4CCC(C3)O4)c3cnn(C4CCC5(CC4)OCCO5)c3n2)cc1`, for which the Potency was 1310 nM (active).

With `Nc1nc2c(c(=O)[nH]1)N(C=O)[C@H](CNc1ccc(C(=O)N[C@@H](CCC(=O)O)C(=O)O)cc1)CN2`, the “activity change, negative = cytotoxic” value was 8.83%.

Consider `C[C@H](NCc1ccc2c(c1)nc(NC(=O)c1ccc(-c3cn[nH]c3)s1)n2CCc1ccccc1)C(C)(C)C`, for which the Potency is 1470 nM (active).

As for `CCC[C@@H](C=O)NC(=O)[C@H](CC(C)C)NC(=O)[C@H](CC(C)C)NC(=O)OCc1ccccc1` (Cbz-Leu-Leu-[Nva]-aldehyde), the Potency was 3290 nM (active).

As to `COC(=O)[C@@H]1[C@H]2C[C@@H]3c4[nH]c5ccccc5c4CCN3C[C@@H]2CC[C@@H]1O`, the compound was called inactive.

As for `C=Cc1c(C)c2cc3nc(cc4[nH]c(cc5nc(cc1[nH]2)C(C)=C5CCC(=O)O)c(CCC(=O)OC)c4C)[C@@]1(C)C3=CC=C(C(=O)OC)[C@H]1C(=O)OC`, the outcome was inactive.

`CC(C)(N)c1ccc(-c2nc3ccccc3nc2-c2ccccc2)cc1`: the Potency is 737 nM (active).

Regarding `CC(C)(O)Cn1c(NC(=O)c2ccc(-c3cn[nH]c3)s2)nc2cc(CN3CCOCC3)ccc21`, the Potency was 585 nM (active).

As to `Cn1cc(CNCC2CCN(c3ncc(C(=O)NO)cn3)CC2)c2ccccc21`, the Potency was 208 nM (active).

For the compound `Oc1ccc(-c2ccc(-c3cc(Nc4cccc(CNC5CC5)c4)n[nH]3)cc2)c(O)c1`, the Potency is 9270 nM (active).

For the compound `Nc1ncn([C@@H]2O[C@H](CO)[C@@H](O)[C@@H]2O)c(=O)n1`, the Potency was 20800 nM (active).

As to `COc1cc(OC)c(C=CS(=O)(=O)Cc2ccc(OC)c(NCC(=O)O)c2)c(OC)c1`, the Potency was 329 nM (active).

Take `CNC(=O)c1ccc(Nc2cc(Nc3ccccc3S(=O)(=O)C(C)C)c3cc[nH]c3n2)nc1`: the Potency was 5850 nM (active).

On to `CC(C)C[C@H](NC(=O)[C@@H](NC(=O)c1cccc(-c2ccccc2)n1)[C@@H](C)O)B(O)O`, for which the Potency is 414 nM (active).

With `O=S(=O)(O)CCSSCCS(=O)(=O)O`, the “activity change, negative = cytotoxic” value is 0.739%.

In the case of `COc1cc([C@@H]2c3cc4c(cc3[C@H](O)[C@H]3COC(=O)[C@@H]23)OCO4)cc(OC)c1OC`, the Potency is 522 nM (active).

`C=CC(=O)N1CCc2ccc(-n3c(=O)ccc4cnc5ccc(-c6cnn(C)c6)cc5c43)cc21`: the Potency is 5220 nM (active).

For `CC(C)C[C@@H](C=O)NC(=O)[C@H](CC(C)C)NC(=O)[C@H](CC(C)C)NC(=O)OCc1ccccc1` (Cbz-Leu-Leu-Leu-aldehyde), the Potency was 1470 nM (active).

Turning to `CN(C)c1ccc(C(=O)NCCCCCCC(=O)NO)cc1`, the Potency is 2930 nM (active).

In the case of `CC(C(C)N1CC(=O)NC(=O)C1)N1CC(=O)NC(=O)C1` (stereo not drawn), the “activity change, negative = cytotoxic” value was -10.2%.

On to `NS(=O)(=O)OC[C@@H]1C[C@@H](n2ccc3c(N[C@H]4CCc5ccccc54)ncnc32)C[C@H]1O`, for which the “activity change, negative = cytotoxic” value is -27.8%.

Consider `CCc1cc(C(C)=NOCc2ccc(C3CCCCC3)c(C(F)(F)F)c2)ccc1CN1CC(C(=O)O)C1`, for which the Potency is 14700 nM (active).

For `CC(=O)O[C@@]12CO[C@H]1C[C@H](O)[C@@]1(C)C(=O)[C@H](O)C3=C(C)[C@@H](OC(=O)C(O)[C@@H](NC(=O)OC(C)(C)C)c4ccccc4)C[C@@](O)([C@@H](OC(=O)c4ccccc4)[C@@H]21)C3(C)C` (stereo partly drawn), the Potency is 13.1 nM (active).

As for `Cc1cc(Nc2ncc3c(n2)N(C)C(=O)N(c2cc(NC(=O)c4cccc(C(F)(F)F)c4)ccc2C)C3)n(C)n1`, the Potency is 585 nM (active).

The values are drawn from PubChem BioAssay (NCATS).
